# Assay results as given in PubChem BioAssay AID488969 (Vanderbilt High Throughput Screening Facility, 2010).
# Whole data set: some 110,000 compounds, median “z-score” near -0.1, cut for the highest 2% near 2. The entries come from a sample that favours the highest values as a whole. Calls of active or inactive are those of the source.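 Rule for the calls: active = z-score in the third read window above 3 or below -3; inactive = the rest.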
# Target: Metabotropic glutamate receptor 8 (Rattus norvegicus) (UniProt P70579)
# Sequence (P70579 whole entry, looked up): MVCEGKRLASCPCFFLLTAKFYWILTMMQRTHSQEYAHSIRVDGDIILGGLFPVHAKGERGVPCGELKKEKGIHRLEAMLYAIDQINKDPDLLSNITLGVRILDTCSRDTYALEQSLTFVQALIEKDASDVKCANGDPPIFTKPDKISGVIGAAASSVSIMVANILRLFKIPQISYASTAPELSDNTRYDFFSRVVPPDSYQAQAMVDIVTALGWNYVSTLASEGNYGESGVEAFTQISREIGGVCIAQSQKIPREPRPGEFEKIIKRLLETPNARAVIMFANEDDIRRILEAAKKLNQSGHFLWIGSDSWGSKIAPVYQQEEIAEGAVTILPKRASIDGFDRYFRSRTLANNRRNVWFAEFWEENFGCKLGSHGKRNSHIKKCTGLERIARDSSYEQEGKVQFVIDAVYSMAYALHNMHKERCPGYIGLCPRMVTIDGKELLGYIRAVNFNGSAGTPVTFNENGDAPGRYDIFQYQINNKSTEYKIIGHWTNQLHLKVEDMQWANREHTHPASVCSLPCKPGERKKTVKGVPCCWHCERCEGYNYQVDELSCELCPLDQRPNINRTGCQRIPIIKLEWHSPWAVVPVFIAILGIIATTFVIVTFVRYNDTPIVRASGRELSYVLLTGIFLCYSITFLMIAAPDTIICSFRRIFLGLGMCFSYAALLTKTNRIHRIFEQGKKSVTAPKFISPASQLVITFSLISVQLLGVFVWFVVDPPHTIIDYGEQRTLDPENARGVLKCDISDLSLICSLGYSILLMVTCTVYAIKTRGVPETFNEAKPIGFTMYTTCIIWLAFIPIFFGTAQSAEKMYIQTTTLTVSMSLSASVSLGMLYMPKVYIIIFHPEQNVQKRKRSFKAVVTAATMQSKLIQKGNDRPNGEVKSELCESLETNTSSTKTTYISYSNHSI
# Assay: rat mGluR8 modulators via GIRK flux, primary screen, cell-based, thallium flux, HTS (AID 488969)
# Details: HEK293 rat mGluR8, GIRK (G protein-gated inwardly rectifying potassium channel) thallium flux, FluoZin2; at 10 µM; stronger effect = higher value; submaximal glutamate (EC20) added with thallium
row,Structure (SMILES),z-score
1,CCNC(=S)N/N=C/c1cccc(C)c1,0.00977
2,Cc1cccc(NC(=O)Cc2cccs2)n1,-0.58
3,COc1ccc(-n2c(Cc3cccn3C)nnc2SCC(=O)NCCc2ccccc2)cc1,-0.482
4,CCCCOc1ccc(C(=O)OC2CC(C)N(C)CC2C)cc1 (stereo not given),3.48 (active)
5,CCCCC(=O)Nc1ccc(C(=O)Nc2nc(CC(=O)OCC)cs2)cc1,-0.728
6,O=C1c2ccccc2CN1CCNS(=O)(=O)c1ccc(Cl)cc1,-0.0894
7,O=C(Nc1nsc(-c2ccccc2)n1)c1cccs1,-0.31
8,CCc1cc2c(cc3c(=O)n(CC(=O)NCCCN4CC(C)CC(C)C4)ncn32)s1 (stereo not given),2.41
9,CNC(=O)CCCc1nc(-c2ccccc2Cl)no1,0.0193
10,Cc1ccc([N+](=O)[O-])cc1NC(=S)NC(=O)c1ccco1,7.69 (active)
11,Cc1cc(NC(=O)c2ccc(F)cc2F)n(-c2nc3ccccc3[nH]2)n1,0.0238
12,CCOC(=O)c1cnc(-c2ccccc2)nc1Oc1ccc(Cl)cc1,-0.241
13,CCOc1cc(/C=N/O)cc(Br)c1OCC,-0.564
14,CC(=O)Nc1ccc(NC(=O)C(F)(F)F)cc1,0.364
15,COc1ccc(-c2cc(C(F)(F)F)c3c(n2)sc2c(O)cc(=O)[nH]c23)c(OC)c1,5.32 (active)
16,S=c1[nH]nc(-c2cc3c(s2)-c2ccccc2CC3)o1,16.3 (active)
17,Cc1cccc(NC(=S)N/N=C2/CCCCc3ccccc32)c1,0.797
18,COc1cc(OC)cc(C(=O)NCc2nc(-c3ccccc3)no2)c1,-0.942
19,c1ccc(-c2oc3ncnc(NCCCn4ccnc4)c3c2-c2ccccc2)cc1,0.609
20,S=c1[nH]nc(-c2ccco2)n1/N=C/c1ccc(Cl)c(Cl)c1,1.59
21,O=C(CCn1c(=S)[nH]c2ccccc2c1=O)NCC1CCCO1 (stereo not given),-0.275
22,O=C1C=C(NCc2ccccc2)CCC1,-0.0868
23,CCOc1ccc2nc(SCC(=O)c3ccccc3)sc2c1,0.303

row,Structure (SMILES),z-score
1,COc1ccc(NC(=O)C2CCCN(S(=O)(=O)c3cccs3)C2)cc1OC (stereo not given),-0.257
2,O=C(CCC1CCCC1)N1CCN(C(=O)c2ccco2)CC1,2.43
3,COc1ccc(OCC(=O)Nc2cccc(OC)c2)cc1,-0.532
4,COC(=O)c1ccccc1NC(=S)N(Cc1ccc2c(c1)OCO2)Cc1cc2cc(OC)ccc2[nH]c1=O,-0.529
5,Cc1cccc(C(=O)NC(=S)NNC(=O)c2ccccc2Cl)c1,5.34 (active)
6,COCCn1c(SCc2nc(N)nc(Nc3ccccc3C)n2)nc2ccccc2c1=O,-0.279
7,N=c1nc(-c2ccccc2)ccn1O,2.64
8,Cc1ccc(-c2cc3cccc[n+]3cc2-c2ccc(C)cc2)cc1,-0.0109
9,CC(C)(C)c1ccc(OCC(=O)NNC(=O)CCc2ccccc2)cc1,0.639
10,COc1ccc(C2CC(c3ccc(Br)cc3)Nc3nc(N)nn32)cc1 (stereo not given),1.67
11,CCCn1nnc(NC(=O)COc2cc(C)ccc2C(C)C)n1,2.14
12,COc1ccc(S(=O)(=O)CCC(=O)NCCc2cccc(C)c2)cc1,0.00176
13,N#Cc1cn(-c2ccccc2)nc1-c1cc2ccccc2oc1=O,-0.0371
14,O=C(Cc1ccccc1)Nc1nnc(-c2cccs2)s1,0.154
15,CCC(c1nnc(SCC(=O)Nc2ccc(Cl)cc2C(F)(F)F)n1C1CCCCC1)N(C)C (stereo not given),-0.456
16,O=C(NC(=S)N1CCOCC1)C12CCC3CC(CC(C3)C1)C2,0.411
17,CCNc1nnc(-c2ccncc2)s1,-0.233
18,CCC1(c2ccccc2)NC(=S)N(c2cccc(C)c2C)N1 (stereo not given),1.26
19,O=C(COc1ccc([N+](=O)[O-])cc1)NCCC1=CCCCC1,-0.0621
20,C=C(Br)Cn1c(CC(C)C)nc2ccccc21,-0.262
21,CCCc1ccc(OCC(O)CN2CCN(c3ccccc3)CC2)cc1 (stereo not given),-0.0136
22,CCCCCCN1C2=NCCN2c2ccccc21,7.63 (active)
23,CCC1(C)Cc2c(sc3c2c(=O)n(C)c2nnc(SCC(=O)c4ccccc4)n32)CO1 (stereo not given),-0.469

row,Structure (SMILES),z-score
1,Cc1noc(NS(=O)(=O)c2ccc(NC(=O)CS(=O)(=O)c3ccccc3)cc2)c1C,0.155
2,C=CCNC(=S)Nc1ccc2nc(C)c(C)nc2c1,0.0978
3,CCc1nc(SCC(=O)Nc2nnc(CC)s2)c2c(C)c(C)sc2n1,8.71 (active)
4,COc1ccc(NC(=O)COC(=O)CC2CC3CCC2C3)c([N+](=O)[O-])c1 (stereo not given),-0.182
5,CCCCOC(=O)c1ccc(NC(=O)c2ccoc2C)cc1,-0.0292
6,O=c1oc2ccccc2cc1-c1csc(Nc2nc3c(F)cccc3s2)n1,0.848
7,O=C(COC(=O)[C@H](Cc1c[nH]c2ccccc12)NC(=O)c1ccc(Cl)cc1)Nc1ccc2c(c1)OCO2,0.558
8,CCCOc1ccccc1N/C(=N/c1nc(C)cc(C)n1)NC(=O)COc1ccc(OC)cc1,0.266
9,COc1cccc(CNC(=O)Cc2nc3nc(C)cc(C)n3n2)c1,-0.187
10,COCCN(C(=O)Nc1ccccc1)c1ccccc1,-0.157
11,CCOC(=O)c1c(C)n(C)c2ccc(O)c(CN(CC)CC)c12,-2.05
12,CN(C)CCCN1C(=O)CSC1c1ccccc1 (stereo not given),-0.244
13,Cc1cccc(SCc2noc(C(=O)NC(C)C)c2C(=O)O)c1,-0.0231
14,Cc1ccc(OCC(=O)N/N=C/c2cn(Cc3ccccc3)c3ccccc23)cc1,-0.188
15,COc1cc(C(=O)Nc2ccc(S(=O)(=O)NC(C)(C)C)cc2)cc(OC)c1OC,-0.258
16,O=C(NC(=S)NNC(=O)c1ccc(Cl)cc1Cl)c1cccnc1,-0.129
17,CSc1ccc(/C=N/NC(=O)CN2CCN(Cc3ccccc3)CC2)cc1,-0.0744
18,Cc1ccc2cccc(NC(=S)NC(=O)c3ccnn3C)c2n1,2.25
19,COc1cccc(-n2c(=O)[nH]cc(C(=O)Nc3ccc(NC(C)=O)cc3)c2=O)c1,-0.503
20,O=C(O)c1ccc(NS(=O)(=O)c2cc(Cl)ccc2Cl)cc1,-0.151
21,CSc1ccccc1NC(=O)c1ccoc1C,-0.082
22,Cc1ccc2cc(C3CC(c4ccco4)=NN3S(=O)(=O)c3ccccc3)c(Cl)nc2c1 (stereo not given),0.136
23,CN1CCN(C(=O)c2sc(=S)n(-c3ccccc3)c2N)CC1,11.1 (active)

row,Structure (SMILES),z-score
1,Cc1cc(NC(=O)CSc2nc3ccsc3c(=O)n2NC(=O)c2ccccc2)no1,3.32 (active)
2,Fc1ccc(/C=C2\CCCC3=C2NC(=S)NC3c2ccc(F)cc2)cc1 (stereo not given),-0.0195
3,OCc1nc2ccccc2n1C/C=C/c1ccccc1,0.00864
4,CCCCn1c(SCC(=O)NCCOC)nc2ccc(N3CCOCC3)cc2c1=O,1.19
5,O=C(CN1C(=O)NC2(CCCC2)C1=O)N1CCN(C(=O)c2ccco2)CC1,-1.15
6,COc1ccc2cc(Br)ccc2c1CC(=O)NC(C)(C)C,-0.349
7,CCOC(=O)c1nnn(-c2nonc2N)c1COc1cc(C)c(Cl)c(C)c1,-0.174
8,CCc1ccc(Nc2nc3ccccc3c(=O)s2)cc1,2.82
9,O=C1CN(C(=O)CSc2nc3ccccc3n2CCc2ccccc2)c2ccccc2N1,-0.346
10,O=C(Cn1c(=O)[nH]c2ccsc2c1=O)NC1CCCCC1,-0.236
11,COc1ccc(C(=O)Nc2ccc(Cl)c(Cl)c2)c(OC)n1,-0.192
12,CC(=O)Nc1nc(=S)ss1,0.468
13,CC(/C=N/n1c(COc2ccccc2)n[nH]c1=S)=C\c1ccccc1,1.93
14,COc1ccc(C(=O)NNC(=S)NC(=O)c2cc(-c3ccccc3)nc3ccccc23)cc1,2.35
15,N#Cc1ccccc1NC(=O)COC(=O)CSc1nc2ccccc2o1,-2.27
16,CSc1ccccc1NC(=O)Nc1ccccc1,0.531
17,CS(=O)(=O)N(CC(=O)NCc1ccco1)c1ccc(Cl)c(C(F)(F)F)c1,4.31 (active)
18,CC(=O)N1c2c(cc(Br)cc2S(=O)(=O)NCC2COc3ccccc3O2)CC1C (stereo not given),0.248
19,CCOCCCNC(=O)C(NC(=O)CC1NC(=O)NC1=O)c1ccc(Cl)cc1 (stereo not given),-0.134
20,CCc1ccc(OCC(=O)NNC(=O)CSc2ncnc3sc(C)c(C)c23)cc1,0.487
21,O=C(Nc1nnc(-c2ccccn2)o1)c1ccc(Br)cc1,2.32
22,O=C(Nc1cnn(Cc2ccccc2)c1)c1nc2ncccn2n1,-0.222
23,O=C(COc1ccc(Br)cc1Cl)NC(=O)NCc1ccccc1,0.301

row,Structure (SMILES),z-score
1,Cc1cc(C)nc(-n2nc(C)cc2Nc2ccccc2)n1,-0.115
2,COc1ccc2nc3oc(C(=O)Nc4ccc(OC)c(OC)c4)cc3cc2c1,4.91 (active)
3,CCOC(=O)c1c(C)nc2sc3c(=O)n(-c4ccc(C(C)=O)cc4)cnc3c2c1-c1ccc(Cl)cc1,-0.533
4,COc1ccc(/C(O)=C/C(=O)C(=O)NNC(=O)C(O)(c2ccccc2)c2ccccc2)cc1,-0.343
5,Cc1cc(C)nc(N2CCC(C(=O)Nc3ccc(Oc4ccccc4)cc3)CC2)n1,-0.163
6,COc1ccc(S(=O)(=O)N(CC(=O)N2CCN(c3ccccc3)CC2)c2ccccc2)cc1,2.25
7,CCOC(=O)c1ccccc1NC(=O)c1cn(-c2ccc(OC)cc2)c(=O)c2ccccc12,-0.291
8,O=C(CC12CC3CC(CC(C3)C1)C2)NCC(=O)OCc1cc(=O)oc2ccc3ccccc3c12,-0.205
9,CCCSc1cc(NCCOC(C)=O)c([N+](=O)[O-])c2nonc12,2.48
10,CCc1nc2ccccc2n1Cc1ccccc1OC,-0.822
11,O=C(NCC1CCCO1)c1sc2ccccc2c1Cl (stereo not given),-0.467
12,Cc1ccc(-c2nnc(CSc3nnc(C)s3)o2)cc1,0.552
13,CC/C(=N\NC(=O)c1ccccc1Cl)c1ccc(Br)s1,0.216
14,NC(=O)c1ccc(NC(=O)COC(=O)CC(NC(=O)c2ccccc2Cl)c2ccccc2)cc1 (stereo not given),1.26
15,C=CCN1C(=O)/C(=C2/Sc3ccccc3N2CCCS(=O)(=O)O)SC1=S,-0.352
16,CCOC(=O)N1CCC(NC(=O)c2ccc(CS(=O)(=O)c3ccc(OC)cc3)o2)CC1,-0.141
17,Cc1cccc(Cn2c(C(C)O)nc3ccccc32)c1 (stereo not given),-0.101
18,CCCn1c(=S)[nH]c2cc(C(=O)N3CCN(c4ccccc4OC)CC3)ccc2c1=O,0.596
19,COc1cc(NC(=O)C2CC2C)c(C(=O)O)cc1OC (stereo not given),-0.191
20,O=C(NCc1ccco1)c1cc(-c2cccc(Cl)c2)on1,0.0775
21,O=C(Nc1cccc(F)c1)C1CCCN1S(=O)(=O)c1cccc2cccnc12 (stereo not given),-0.182
22,O=C(Cc1c(F)cccc1Cl)c1ccc(O)cc1O,0.0496
23,COc1ccc(NC(=S)N2CCN(C/C=C/c3ccccc3)CC2)cc1,-0.821
